Molecules are shown by their SMILES. In all, about 310,000 compounds went through this assay and about 14,000 (4.5%) showed an effect of 50% or more. The effect is printed as a negative number. The sample as a whole holds a higher share of strong results than the screen did.
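Further: peak tail current of the secondary pulse compared with the same well before compound.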

This assay deals with human ether-à-go-go-related gene (hERG) potassium channel (human, UniProt Q12809). Put plainly: primary screen, population patch clamp on CHO cells stably expressing hERG; higher = less effect of the substance.
Sequence of human ether-à-go-go-related gene (hERG) potassium channel (Q12809 whole entry, looked up): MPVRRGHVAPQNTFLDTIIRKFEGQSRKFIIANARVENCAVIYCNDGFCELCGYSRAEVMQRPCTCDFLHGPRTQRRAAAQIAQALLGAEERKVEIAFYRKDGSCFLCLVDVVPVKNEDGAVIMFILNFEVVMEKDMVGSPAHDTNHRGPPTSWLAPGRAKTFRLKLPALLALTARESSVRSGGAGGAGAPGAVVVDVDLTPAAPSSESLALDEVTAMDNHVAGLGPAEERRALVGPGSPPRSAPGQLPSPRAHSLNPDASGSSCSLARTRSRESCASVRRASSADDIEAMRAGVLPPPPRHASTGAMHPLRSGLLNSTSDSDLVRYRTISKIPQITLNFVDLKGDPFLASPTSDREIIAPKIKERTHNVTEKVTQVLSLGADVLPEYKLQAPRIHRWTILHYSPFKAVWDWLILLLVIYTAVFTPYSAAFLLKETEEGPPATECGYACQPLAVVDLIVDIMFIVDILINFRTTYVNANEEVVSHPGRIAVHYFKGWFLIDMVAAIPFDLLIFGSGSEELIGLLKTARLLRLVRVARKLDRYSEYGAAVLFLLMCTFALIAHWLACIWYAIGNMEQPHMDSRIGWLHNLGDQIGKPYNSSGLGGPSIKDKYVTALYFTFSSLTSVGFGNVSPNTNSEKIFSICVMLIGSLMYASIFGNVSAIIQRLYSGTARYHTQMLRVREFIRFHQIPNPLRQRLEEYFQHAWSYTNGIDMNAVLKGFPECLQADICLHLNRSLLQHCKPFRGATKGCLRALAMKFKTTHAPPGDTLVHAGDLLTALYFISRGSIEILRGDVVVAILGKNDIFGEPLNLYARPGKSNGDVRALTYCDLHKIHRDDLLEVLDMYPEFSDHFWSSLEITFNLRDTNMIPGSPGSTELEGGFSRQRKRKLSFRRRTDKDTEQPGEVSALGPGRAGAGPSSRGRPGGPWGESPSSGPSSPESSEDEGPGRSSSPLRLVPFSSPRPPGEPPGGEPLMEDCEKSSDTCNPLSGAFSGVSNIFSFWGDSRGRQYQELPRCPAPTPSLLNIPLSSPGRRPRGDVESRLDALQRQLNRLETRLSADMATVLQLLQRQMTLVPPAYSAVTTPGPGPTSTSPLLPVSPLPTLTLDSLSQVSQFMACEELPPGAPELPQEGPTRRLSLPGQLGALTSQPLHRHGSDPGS
As for `COC(=O)c1ccc(/C=N\N2CCN(Cc3ccc(C)cc3)CC2)cc1`, the “hERG current change (%, negative = inhibition) at 10uM” value is recorded as 9.51%.

In the case of `Cc1nnn(C23CC4CC(CC(C4)C2)C3)n1`, the “hERG current change (%, negative = inhibition) at 10uM” value is on record as 7.98%.

As for `CC(C)(C)NC(=O)CN1CCCN(C(=O)c2cccc(S(=O)(=O)N3CCc4ccccc43)c2)CC1`, the “hERG current change (%, negative = inhibition) at 10uM” value is listed as -7.51%.

`O=C(CN1CCN(CC(=O)Nc2ccccc2Cl)CC1)Nc1ccc2c(c1)OCCO2`: the “hERG current change (%, negative = inhibition) at 10uM” value is -68.7%.

In the case of `Cc1ccc(CNc2cc(C(=O)O)ccc2C)s1`, the “hERG current change (%, negative = inhibition) at 10uM” value came to 19.2%.

Take `Cc1cccc(N2N=C(C(=O)O)CCC2=O)c1`: the “hERG current change (%, negative = inhibition) at 10uM” value was 10.2%.

For `COc1cc(OC)cc(C(=O)NNC(=O)c2ccc(-n3cncn3)c([N+](=O)[O-])c2)c1`, the “hERG current change (%, negative = inhibition) at 10uM” value amounted to 5.46%.

Consider `COc1ccc(N=c2cc(-c3ccc(OC)cc3)oc3ccccc23)cc1`, for which the “hERG current change (%, negative = inhibition) at 10uM” value was 4.41%.

Consider `CSCCC(NC(=O)C1CCC(C)CC1)C(=O)O` (stereo not shown), for which the “hERG current change (%, negative = inhibition) at 10uM” value was determined as 16.6%.

Regarding `CC1CC(C)CN(C(=O)c2cc3ccccc3o2)C1` (stereo not shown), the “hERG current change (%, negative = inhibition) at 10uM” value is -2.2%.

`Cc1nc(N2CCN(c3ccccn3)CC2)c2c(C)c(C(=O)Nc3ccc(Br)cc3C)sc2n1`: the “hERG current change (%, negative = inhibition) at 10uM” value was determined as 11.6%.

Turning to `CCOc1ccc(OCCC(=O)OC(C)C(=O)Nc2ccc(C(C)=O)cc2)cc1` (stereo not shown), the “hERG current change (%, negative = inhibition) at 10uM” value worked out at 8.72%.

As to `COc1ccc(/C=N/NC(=O)c2c(C)n(C)c3ccc(OC)cc23)c(OC)c1`, the “hERG current change (%, negative = inhibition) at 10uM” value is -14.3%.

As for `COc1ccc(C(=O)COC(=O)CNC(=O)c2ccc(OC)cc2)cc1`, the “hERG current change (%, negative = inhibition) at 10uM” value is reported as -52.6%.

Consider `CCC(=O)Nc1nc2ccccc2n1CCN(CC)CC`, for which the “hERG current change (%, negative = inhibition) at 10uM” value is on record as -14.1%.

For `Nc1nc2ccc(C(=O)Nc3ccccc3)cc2s1`, the “hERG current change (%, negative = inhibition) at 10uM” value was 7.6%.

For the compound `Cc1ccc(-n2nnnc2SCC(=O)NNC(=O)c2ccco2)cc1C`, the “hERG current change (%, negative = inhibition) at 10uM” value was found to be 24.3%.

Turning to `Cn1c(SCC(=O)OC2CCCCC2)nnc1-c1ccco1`, the “hERG current change (%, negative = inhibition) at 10uM” value is 0.11%.

`O=C(Nc1ccccc1C(=O)Nc1ccccn1)c1cccc([N+](=O)[O-])c1`: the “hERG current change (%, negative = inhibition) at 10uM” value is -58.2%.

Consider `O=C(O)/C=C/C(=O)Nc1ccc(Oc2ncnc3cc(Cl)ccc23)nc1`, for which the “hERG current change (%, negative = inhibition) at 10uM” value is given as 18.4%.

For `COc1cc2nc(CN3CCN(S(=O)(=O)c4ccc(Cl)cc4)CC3)[nH]c(=O)c2cc1OC`, the “hERG current change (%, negative = inhibition) at 10uM” value is on record as -58.2%.

Regarding `CNC(=O)NC(=O)COC(=O)CCc1nc(=O)c2ccccc2n1C`, the “hERG current change (%, negative = inhibition) at 10uM” value was determined as -19.2%.

Regarding `Cc1nn(CCO)c2nc(-c3cccs3)cc(C(F)(F)F)c12`, the “hERG current change (%, negative = inhibition) at 10uM” value was 2.32%.

Turning to `CCCOc1cccc(C(=O)Nc2cc(NC(=O)c3ccco3)ccc2OC)c1`, the “hERG current change (%, negative = inhibition) at 10uM” value was -81.2%.

For the compound `COC(=O)CSc1cc([N+](=O)[O-])cc2c1c(C1OCCO1)nn2-c1ccccc1`, the “hERG current change (%, negative = inhibition) at 10uM” value stood at -5.4%.

As to `O=C(C1CC1)N1CCN(c2ccc([N+](=O)[O-])cc2)CC1`, the “hERG current change (%, negative = inhibition) at 10uM” value was -61.8%.

Consider `Cc1ccc(S(=O)(=O)N(C)C)cc1NC(=O)COC(=O)CNC(=O)c1cccs1`, for which the “hERG current change (%, negative = inhibition) at 10uM” value was 14.5%.

`CCOC(=O)N1CCN(Cc2nc3cc(NC(=O)c4ccco4)ccc3n2C)CC1`: the “hERG current change (%, negative = inhibition) at 10uM” value came out at -26.5%.

As to `O=[N+]([O-])c1ccc(Sc2nccn2Cc2ccccc2)cc1`, the “hERG current change (%, negative = inhibition) at 10uM” value was -59.5%.

Turning to `COc1ccc(N2Cc3ccccc3C2)cc1Cl`, the “hERG current change (%, negative = inhibition) at 10uM” value is on record as -59.9%.

For the compound `O=C(Nc1nnc(Cc2ccc(Cl)cc2)s1)c1cccnc1`, the “hERG current change (%, negative = inhibition) at 10uM” value is reported as 13.9%.

On to `CC(=O)Oc1ccc2oc(C)c(C(=O)N3CCOCC3)c2c1`, for which the “hERG current change (%, negative = inhibition) at 10uM” value is given as -8.91%.

In the case of `COc1ccc(C(=O)C2CCCN(C(=O)c3noc4c3CCCC4)C2)cc1F` (stereo not shown), the “hERG current change (%, negative = inhibition) at 10uM” value turned out to be -39.9%.

`O=C(CS)Nc1ccc2ccccc2c1`: the “hERG current change (%, negative = inhibition) at 10uM” value is on record as 20.8%.

Consider `NC(=O)c1ccsc1NC(=O)COC(=O)c1ccc(Cl)cc1`, for which the “hERG current change (%, negative = inhibition) at 10uM” value was -5.38%.

`COc1ccc(N(CC(=O)NCCOc2ccccc2)S(=O)(=O)c2ccc(C)cc2)cc1`: the “hERG current change (%, negative = inhibition) at 10uM” value was -54.8%.

Regarding `COc1cccc(NC(=S)NCCc2ccccn2)c1`, the “hERG current change (%, negative = inhibition) at 10uM” value came to 7.98%.

Turning to `COC(=O)c1sccc1NC(=O)c1c(C)c(-c2cccc(Cl)c2)nc2ccccc12`, the “hERG current change (%, negative = inhibition) at 10uM” value is 16.7%.

With `COc1cc(CNC2CCCCCCC2)c(Br)cc1OCCO.Cl`, the “hERG current change (%, negative = inhibition) at 10uM” value is 7%.

As to `FC(F)(F)C1=CC(c2ccc(Cl)cc2)=NCCN1`, the “hERG current change (%, negative = inhibition) at 10uM” value amounted to -16.1%.

As to `Br.N=c1n(CC(=O)O)c2ccccc2n1Cc1ccccc1Cl`, the “hERG current change (%, negative = inhibition) at 10uM” value is 0.122%.

Consider `COc1ccccc1N1CCN(C2CCCN(C(=O)c3cccc(-c4ccco4)c3)C2)CC1` (stereo not shown), for which the “hERG current change (%, negative = inhibition) at 10uM” value was found to be -36.1%.

`CCN(CC)CCCN(Cc1cc2cc3c(cc2[nH]c1=O)OCO3)C(=O)Nc1ccccc1OC`: the “hERG current change (%, negative = inhibition) at 10uM” value is -10.6%.

Regarding `O=C(/C=C/c1ccc(F)cc1)NC(=S)N1C[C@H]2C[C@H](C1)c1cccc(=O)n1C2`, the “hERG current change (%, negative = inhibition) at 10uM” value turned out to be -22.9%.

With `Cc1ccc(-c2nnc(SCC(=O)Nc3ccc(S(=O)(=O)N4CCCCCC4)cc3)o2)cc1`, the “hERG current change (%, negative = inhibition) at 10uM” value was -7.29%.

With `CSc1cccc(NC(=O)N2CCN(C)CC2)c1`, the “hERG current change (%, negative = inhibition) at 10uM” value is recorded as -31.1%.

(Values after PMC4336329 (PLoS ONE, 2015).)
